Results taken from the supplement of paper PMC6089552.
Among all 3,200 compounds or so, about 300 (9.4%) showed activity. Shown is part of a subset that was picked to be rich in actives.

Tested on: A673/TR/shEF
Test: cell viability (LOESS-normalised, relative to median of negative controls) (log2 ratio); higher = more viable cells (less compound effect), active = hit call of the paper (over 3 MAD below the median)
Conditions: treatment time: 72 h
Summary of the method: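 For three days, A673/TR/shEF Ewing sarcoma cells in 384-well plates (1,500 per well) were treated with library compounds at two or more concentrations or with DMSO controls, after doxycycline had been added or withheld 24 h beforehand to induce EWS-FLI1 shRNA knockdown. Viability was read by CellTiter-Glo luminescence on an Envision reader. The data were LOESS-corrected per plate, divided by the median of negative controls and log2-transformed.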

[1] = 0.25 µM, library screen: screen1, EWS-FLI1 expression: high (no doxycycline)
[2] = 0.25 µM, library screen: screen1, EWS-FLI1 expression: low (doxycycline-induced shRNA knockdown)
[3] = 2.5 µM, library screen: screen1, EWS-FLI1 expression: high (no doxycycline)
[4] = 2.5 µM, library screen: screen1, EWS-FLI1 expression: low (doxycycline-induced shRNA knockdown)
[5] = 0.25 µM, library screen: screen2, EWS-FLI1 expression: high (no doxycycline)
[6] = 0.25 µM, library screen: screen2, EWS-FLI1 expression: low (doxycycline-induced shRNA knockdown)
[7] = 2.5 µM, library screen: screen2, EWS-FLI1 expression: high (no doxycycline)
[8] = 2.5 µM, library screen: screen2, EWS-FLI1 expression: low (doxycycline-induced shRNA knockdown)

Measured: cell viability (log2)

Cc1[nH]c2ccccc2c1CN(C)C
inactive: [1] 0.0738 | [2] 0.0842 | [3] 0.116 | [4] 0.138

NC(C(=O)O)c1cc(=O)[nH]o1 (centres undefined)
inactive: [5] 0.0457 | [6] -0.00138 | [7] 0.0296 | [8] 0.048

C=C1C([C@]2(C)C(CC(=O)OC)[C@@](C)(COC(C)=O)OC(=O)C[C@@H]2OC(C)=O)[C@@H](OC=O)[C@H](OC(=O)C(OC(C)=O)C(C)CC)[C@@]2(C)[C@H](c3ccoc3)CC(=O)C12O (some centres undefined)
inactive: [1] 0.0373 | [2] -0.0517 | [3] 0.0516 | [4] -0.0237

C/C(O)=C(\C#N)C(=O)Nc1cc(Br)ccc1Br
inactive: 0.025 µM, library screen: screen1, EWS-FLI1 expression: high (no doxycycline) 0.198 | 0.025 µM, library screen: screen1, EWS-FLI1 expression: low (doxycycline-induced shRNA knockdown) -0.0693 | [1] 0.124 | [2] -0.0251 | [5] 0.133 | [6] 0.0965 | [4] -0.0427 | [7] 0.0403 | [8] 0.0594 | 25 µM, library screen: screen1, EWS-FLI1 expression: low (doxycycline-induced shRNA knockdown) -0.00927
active: [3] -0.396 | 25 µM, library screen: screen1, EWS-FLI1 expression: high (no doxycycline) -0.451

COc1cc2ccc(=O)oc2c2ccoc12
inactive: [1] 0.222 | [2] 0.132 | [3] 0.248 | [4] 0.164

CCN(CC)C(=O)NC1C=C2c3cccc4[nH]cc(c34)CC2N(C)C1 (centres undefined)
inactive: [5] 0.194 | [6] 0.105 | [7] 0.116 | [8] 0.101

O=[N+]([O-])c1ccc(O[C@@H]2O[C@H](CO)[C@@H](O)[C@H](O)[C@H]2F)c([N+](=O)[O-])c1
inactive: [5] 0.132 | [6] 0.00815 | [7] 0.0628 | [8] 0.111

COc1c2c(cc3c1OCO3)[C@]13C=C[C@H](OC)C[C@H]1N(C2)CC3O (some centres undefined)
inactive: [1] 0.0348 | [2] 0.0745 | [3] 0.0133 | [4] 0.0521

COP(=S)(OC)SCn1nnc2ccccc2c1=O
inactive: 0.103 µM, library screen: screen3, EWS-FLI1 expression: high (no doxycycline) -0.0814 | 0.103 µM, library screen: screen3, EWS-FLI1 expression: low (doxycycline-induced shRNA knockdown) 0.0283 | [1] -0.0615 | [2] 0.0291 | 0.308 µM, library screen: screen3, EWS-FLI1 expression: high (no doxycycline) -0.0468 | 0.308 µM, library screen: screen3, EWS-FLI1 expression: low (doxycycline-induced shRNA knockdown) 0.0348 | 0.926 µM, library screen: screen3, EWS-FLI1 expression: high (no doxycycline) -0.0952 | 0.926 µM, library screen: screen3, EWS-FLI1 expression: low (doxycycline-induced shRNA knockdown) 0.162 | [3] 0.00869 | [4] 0.101 | 2.8 µM, library screen: screen3, EWS-FLI1 expression: high (no doxycycline) -0.136 | 2.8 µM, library screen: screen3, EWS-FLI1 expression: low (doxycycline-induced shRNA knockdown) 0.125 | 8.3 µM, library screen: screen3, EWS-FLI1 expression: low (doxycycline-induced shRNA knockdown) 0.196 | 25 µM, library screen: screen3, EWS-FLI1 expression: low (doxycycline-induced shRNA knockdown) 0.00265
active: 8.3 µM, library screen: screen3, EWS-FLI1 expression: high (no doxycycline) -0.267 | 25 µM, library screen: screen3, EWS-FLI1 expression: high (no doxycycline) -0.422

CNC(=O)CSP(=S)(OC)OC
inactive: [1] 0.102 | [2] 0.0684 | [3] 0.15 | [4] 0.0982

CCCN1CCc2cccc3c2[C@H]1Cc1ccc(O)c(O)c1-3
inactive: [5] 0.161 | [6] 0.0862 | [7] 0.178 | [8] 0.107
